Bioassay records (PubChem)
An excerpt weighted towards active compounds, which were near 17% of everything screened.
ATXN2 expr inh = Primary qHTS for Inhibitors of ATXN expression. 360,000 compounds, 0.72% hits. Potency, µM (highest dose often 57 µM), without a hit: at the highest dose activity change, negative = inhibition, actives largely listed as inhibitors. HEK-293 ATXN2-luciferase reporter, luminescence, 24 h; note: % is set by controls: 0 for no effect and ±100 for the full control effect; nearly all actives have a fitted effect of over 55% in size
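ATXN2-luciferase reporter cells (luciferase flanked by upstream and downstream ATXN2 gene portions) were treated 24 h at 37 °C with compounds at up to 57 uM. SteadyGlo luminescence gave expression; GF-AFC fluorescence gave viability.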
TDP1 cell CPT = qHTS for Inhibitors of human tyrosyl-DNA phosphodiesterase 1 (TDP1): qHTS in cells in presence of CPT; chicken DT40 Tdp1-/-;hTDP1 cells + 20 nM CPT, ATP luminescence, 48 h; Potency, µM (top dose mostly 46.2 µM), without a hit: at the highest dose activity change, negative = growth inhibition, most hits filed as inhibitors; AID 686979, 2013; 420,000 compounds, 12% hits; note: % is set by controls: 0 for no effect and ±100 for the full control effect; nearly all actives have a fitted effect of over 55% in size
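Chicken DT40 Tdp1-/- cells complemented with human TDP1, 400 cells/well, exposed to compounds plus 20 nM camptothecin for at least 48 h at 37 C; viability read as ATP content by CellTiter-Glo luminescence.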
DT40 TDP1 no CPT = qHTS for Inhibitors of human tyrosyl-DNA phosphodiesterase 1 (TDP1): qHTS in cells in absence of CPT | DT40 Tdp1-/- hTDP1 cells, no CPT, ATP luminescence, 48 h | Potency, µM (highest dose often 46.2 µM), inactives show top-dose activity change, negative = growth inhibition, actives largely listed as inhibitors | 420,000 compounds, 15% hits; note: % is set by controls: 0 for no effect and ±100 for the full control effect; nearly all actives have a fitted effect of over 55% in size
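Growth of hTDP1-complemented DT40 Tdp1-knockout cells is measured by ATP luminescence after at least 48 hr compound exposure at 37 °C, with DMSO substituting for the 20 nM CPT used in the parallel screen.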
HepG2 viability = qHTS for Inhibitors of TGF-b: Cytotox Counterscreen; Potency, µM (doses to about 46.1 µM), without a hit: at the top dose activity change, negative = cytotoxicity, actives largely listed as cytotoxic; AID 588856, 2011; 410,000 compounds, 0.76% hits; HepG2 CAGA-GFP viability, ATP luminescence, 18 h
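HepG2 CAGA-GFP cells (1000/well, DMEM with 1% FBS) received compound, then TGF-beta at 500 pg/mL final, and were incubated 18 hours at 37 degrees C. Viability was read by CellTiter-Glo luminescence. Media-only wells were set as complete cell-killing and DMSO as no toxicity.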
ATXN viability = Viability Counterscreen for Primary qHTS for Inhibitors of ATXN expression; Potency, µM (titrated, usually from 56.7 µM), most hits filed as cytotoxic; S2 cells (HEK-293 line with an ATXN2-luciferase reporter) viability, CellTiter-Fluor protease fluorescence, 24 h; 400,000 compounds, 0.49% hits; note: nearly all actives have a fitted effect of over 40% in size
TGFb SMAD3 inh = qHTS for Inhibitors of TGF-b. 410,000 compounds, 1.2% hits. HepG2 CAGA-GFP TGF-b/SMAD3 reporter, GFP fluorescence, 18 h; TGF-beta stimulated, 500 pg/mL final. Potency, µM (doses to about 46.1 µM), inactives show at the highest dose activity, negative = inhibition, hits mostly inhibitors; note: % is set by controls: 0 for no effect and ±100 for the full control effect; nearly all actives have a fitted effect of over 65% in size
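HEPG2 CAGA-GFP reporter cells (1000/well, DMEM with 1% FBS) received compounds, then recombinant TGF-beta at 500 pg/mL final for 18 hours at 37 degrees C. Per-cell GFP summed per well was normalised to unstimulated and stimulated DMSO controls before curve fitting.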
Numbers without * were called inactive; i = inactive; ? = inconclusive; · = no result given; [ ] = dose if it differs, or a comment. Calls come from the whole dose curve; as a rule, active = well fitted curve in the direction sought with a large enough effect; inconclusive = small, poorly fitted or top-dose-only effect, or another doubt; inactive = no such curve, though single readings can be large; an effect the other way counts as inactive or inconclusive. Potency is the fitted concentration of half-maximal effect.

SMILES | ATXN2 expr inh | TDP1 cell CPT | DT40 TDP1 no CPT | HepG2 viability | ATXN viability | TGFb SMAD3 inh
O=C(CC1SC(=Nc2ccc3c(c2)OCCO3)NC1=O)Nc1ccc(F)cc1F (stereo unspecified) | -16.4% | ? | ? | -6.2% | i | -7.1%
CC(C)c1ccc(NC(=O)CN2C(=O)COc3ccc(S(=O)(=O)N4CCCCCC4)cc32)cc1 | · | 2.59µM* | 3.66µM* | -60.9% | · | ?
CCCCCCn1c(COc2ccccc2F)nnc1SCC(=O)NC1CCS(=O)(=O)C1 (stereo unspecified) | 1.4% | ? | -23.8% | -2.1% | i | ?
CCC[n+]1c2ccccc2cc2ccccc21 | -2.0% | 2.91µM* | 2.59µM* | -49.5% | i | ?
CN1CCN(C(c2ccc(F)cc2)c2sc3nc(-c4ccco4)nn3c2O)CC1 (stereo unspecified) | 3.4% | -15.8% | -6.6% | -11.0% | i | -19.1%
Cc1[nH]c(C)c(S(=O)(=O)Nc2ccccc2)c1C(=O)N1CCCC1 | -3.3% | 2.1% | 10.8% | 12.0% | i | 18.4%
O=C(C1=C[C@@H](c2coc3ccccc3c2=O)C[C@@H](OCc2ccc(CO)cc2)O1)N1CCN(Cc2ccc3c(c2)OCO3)CC1 | -16.4% | 20.6µM* | 14.6µM* | 6.9% | i | -0.8%
CCN(CC(=O)NC(C)(C)C)C(=O)COc1c(Cl)cc(Cl)c2ccc(C)nc12 | · | 23.1µM* | 13µM* | -46.2% | ? | ?
N#Cc1cccc(NC(=O)C2CCN(c3nc(-c4ccc(Cl)cc4)no3)CC2)c1 | · | 13µM* | 16.4µM* | -28.9% | · | -23.6%
CC(=O)c1cccc(NC(=O)CCNS(=O)(=O)c2cccc(C(C)=O)c2)c1 | 19.5% | -14.6% | -19.1% | 1.7% | i | -6.7%
COc1cc(C(=O)COC(=O)C2CCN(c3ccc(C(F)(F)F)cn3)CC2)ccc1OC(F)F | 6.0% | -26.9% | -26.8% | -3.4% | i | ?
Cc1ccccc1Nc1c(-c2ccccn2)nc2ccccn12 | · | 9.2µM* | 8.2µM* | -66.5% | ? | ?
O=C(NCCc1ccc(Cl)cc1)c1ccc2c(c1)nc1n2CCOC1 | · | ? | ? | -3.5% | · | ?
c1ccc(-c2nnc(CSc3ccc4c(c3)OCCO4)o2)cc1 | 11.9% | -19.4% | ? | -0.6% | i | 0.7%
CCOC(=O)N1CCC(NC(=O)C2CCCN(Cc3nc(-c4cccc(Cl)c4)oc3C)C2)CC1 (stereo unspecified) | -7.0% | 0.82µM* | 0.731µM* | -51.5% | i | -2.4%
CCCCCCCCCCCCN1[C@@H](CC(=O)OC)c2cc(F)ccc2S1(=O)=O | 4.9% | ? | 10µM* | -3.6% | i | ?
CC(C)CN(CCNC(=O)c1cc(=O)[nH]c2ccc(S(=O)(=O)N3CCCCCC3)cc12)CC(C)C | · | -23.0% | -6.3% | -0.8% | · | -12.9%
COCCOC(=O)c1c(C)n(C)c2ccc(OC(=O)c3c(OC)cccc3OC)cc12 | · | ? | 16.4µM* | 2.9% | i | 2.1%
C=C(Br)Cn1c(CC(C)C)nc2ccccc21 | -9.6% | 11.6µM* | 9.2µM* | -9.8% | i | 9.9%
Cc1cc(C(=O)OCC(=O)NC2CCCCC2C)c2ccccc2n1 (stereo unspecified) | -6.9% | -18.4% | -1.4% | -2.5% | i | -9.2%
Cc1nn(CC(=O)Nc2ccc(N3CCOCC3)cc2)c(C)c1[N+](=O)[O-] | 3.6% | -0.8% | -19.0% | 0.6% | i | -14.6%
Cc1cc(S(=O)(=O)ON2C(=O)c3ccccc3C2=O)ccc1F | · | 3.26µM* | 2.06µM* | 1.9% | ? | 11.0%
O=C(Cc1ccc(Br)cc1)Nc1nc2ccccc2[nH]1 | 29.3% | 6.51µM* | 2.31µM* | 3.1% | i | -14.6%
O=C(c1ccc2c(c1)OCO2)N(Cc1cc2cc3c(cc2nc1N1CCOCC1)CCC3)CC1CCCO1 (stereo unspecified) | · | 25.3% | -1.6% | · | i | ·
CCOCCn1c(=NC(=O)c2ccc3c(c2)OCCO3)sc2cc(OCC)ccc21 | · | ? | 14.6µM* | 2.0% | · | 2.3%
SMILES | ATXN2 expr inh | TDP1 cell CPT | DT40 TDP1 no CPT | HepG2 viability | ATXN viability | TGFb SMAD3 inh
COc1ccc(S(=O)(=O)N(CC(=O)Nc2ccc3c(c2)OCO3)c2ccc(C)cc2)cc1 | -3.0% | ? | ? | -25.1% | i | 3.1%
COc1ccc(-c2csc(NC(=O)CSc3nc(C)cs3)n2)cc1 | 31.8% | -29.9% | ? | 4.0% | i | 8.7%
C=CCN1C[C@H](C(=O)N(CCCN(C)C)C(=O)NCC)C[C@@H]2c3cccc4[nH]cc(c34)C[C@H]21 | -6.6% | -6.5% | -18.2% | · | ? | ·
Cc1cc(O)c(CN2CCN(S(=O)(=O)c3cccs3)CC2)cc1C(C)C | -22.2% | 23.1µM* | ? | -16.6% | i | ?
N#CC1=C(N)N(c2ccccc2)C(c2ccccc2)C1(C#N)C#N (stereo unspecified) | -9.4% | 16.4µM* | 14.6µM* | 6.0% | i | ?
N#Cc1ccccc1CCN1C(=O)c2ccccc2C1=O | 4.6% | -2.1% | 6.0% | -0.8% | i | 10.5%
CCc1ccc(NC(=O)CN2CCN(c3ccc(OC)cc3)CC2)cc1 | 9.1% | -10.5% | -15.4% | -7.1% | i | -19.1%
Cc1ccc(CSc2ncc(Cl)c(C(=O)Nc3nnc(C)s3)n2)cc1 | 10.9% | -6.0% | -19.9% | 12.3% | i | 6.1%
C/C(=N\NC(=O)c1ccc(NS(=O)(=O)c2cccs2)cc1)c1ccccn1 | ? | ? | ? | -73.5% | i | 0.7%
C=C(C)C1(O)OC(=O)C=C1OC (stereo unspecified) | 2.2% | 5.17µM* | 16.4µM* | -13.6% | i | -11.8%
O=C(N/N=C\c1ccc([N+](=O)[O-])s1)c1cncc(Br)c1 | 10µM* | 5.17µM* | 3.26µM* | 3.55µM* | 28.2µM* | 6.31µM*
Cc1nnc(N/N=C/c2ccc(Br)cc2)n1N | -28.6% | ? | 6.2% | 15.8µM* | i | ?
CCCNC(=O)C1(C)CCN(Cc2ccc(Oc3ccccc3)cc2)C1 (stereo unspecified) | -11.0% | ? | ? | -27.9% | ? | 10.2%
O=C(OCc1cn([C@@H]2CN(Cc3cccs3)[C@@H](c3ccc(Cl)cc3)C[C@H]2O)nn1)c1ccccc1 | -36.2% | ? | ? | -0.2% | ? | 1.4%
CC(=O)Nc1cccc(Oc2ncnc3scc(-c4ccccc4)c23)c1 | -39.0% | ? | 10.3µM* | -13.1% | ? | ?
